Records with an inconclusive call do not appear. Active and inactive are the calls of the source. Calls follow the shape of the dose curve; as a rule, active = well fitted inhibition curve with a large enough effect; inconclusive = small, poorly fitted or top-dose-only effect; inactive = no such curve, though single readings can be large or run the other way. Non-standard residues stand in square brackets, D forms with d. Residues, ends and D or L forms follow the SMILES beside them. *: point of attachment. Sta = CC(C)C[C@H](N)[C@@H](O)CC(=O)O; Isovaleryl = CC(C)CC(=O)*
Potency is read from the fitted curve at half-maximal effect.

This test in a line: BET inhibitor-based combinations targeting novel dependencies in MECOM-rearranged (r) AML: HNT-34 cell line (AID 2202234). Also: nearly all actives have a fitted effect of over 35% in size.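 As to viability (% of control): plate controls were vehicle wells for no effect and cell-free wells for full effect.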 The note with it: HNT-34 AML viability, CellTiter-Glo luminescence, 48 h; series mostly up to 46 µM; viability (% of control): at the top concentration. The source says: Ecotropic viral insertion site 1 (EVI1) is located on chromosome 3q26.2 as part of the MECOM (MDS and EVI1 complex) locus. Under normal hematopoiesis, EVI1 is a regulator of hematopoietic stem cell maintenance and self-renewal and EVI1 levels decrease as the cells differentiate. In approximately 5-10% of de novo acute myeloid leukemia (AML) EVI1 is aberrantly expressed, including Chromosomal inv(3)(q21;q26.2) or t(3;3)(q21;q26.2) alterations (MECOM-r) that account for about 50% of AML with EVI1 overexpression 31. AMLs with high levels of EVI1 have a poor prognosis and an overall survival time averaging between 10-14 months. EVI1 overexpression confers resistance in leukemia cells, highlighting the need to develop new targeted therapies for EVI1 overexpressing AMLs. Here, we performed an unbiased chemical drug screening by evaluating the single agent activity of a collection of 2,480 oncology-focused, approved and investigational drugs (NCATS Mechanism Interrogation Plates, MIPE v5.0) against a panel of seven AML cell lines. These included four MECOM-r cell-lines (AML-191, AML-194, UCSD-AML1 and HNT-34) and three non-MECOM-r AMLs (MV4-11, OCI-AML3 and SET-2). Exploiting the mechanistic redundancy built in the library, we identified target-level sensitivities in MECOM-r AML cells and relative activity as compared to other AML subtypes.
A collection of 2480 mechanistically annotated dugs (MIPE v5.0) was used to screen four 3q26.2 rearranged AML cell lines and three non-3q26.2 rearranged AML cell lines. This library purposely exploits redundancy by including multiple inhibitors of key onco-targets, while simultaneously encompassing mechanistic diversity, targeting more than 800 distinct mechanisms of action. Briefly, cells were seeded in 5 uL of growth media using a Multidrop Combi dispenser into 1536 well white polystyrene tissue culture treated plates (Corning) at a density of 500cells/well. For each cell-line, for each of the 2480 drugs in MIPE v5.0 library, an 11-point dose curve was generated via a 1536 pin-tool. Plates were incubated for 48 hr at standard incubator conditions, covered by a stainless steel gasketed lid to prevent evaporation. Cell viability was determined by luminescence based, Cell Titer Glo assay (Promega). In detail, 3 uL of Cell Titer Glo were added to each well and plates were incubated at room temperature for 15 min with a stainless-steel lid in place. Luminescence readings were taken using a Viewlux (PerkinElmer) with a 2 s exposure time per plate. Compound dose-response curves were normalized to DMSO and empty well controls on each plate. Quantitative drug activity data from dose-response curves was determined utilizing area Under the Curve (AUC) and Z-transformed AUC (Z-AUC, a mean-centering transformation applied to each individual cell-line screened).
(In general: Cellular ATP, detected with luciferase, serves as a proxy for viable cell number.)
`CC[C@]1(O)CC2CN(CCc3c([nH]c4ccccc34)[C@@](C(=O)OC)(c3cc4c(cc3OC)N(C)[C@H]3[C@@](O)(C(=O)OC)[C@H](OC(C)=O)[C@]5(CC)C=CCN6CC[C@]43[C@@H]65)C2)C1` (stereo not given in full): the Potency is 0.209 µM (active).
As for `CS(=O)(=O)c1ccc(C2=C(c3ccccc3)C(=O)OC2)cc1`, the “viability (% of control)” value was 95.3% (inactive).
With `COC(=O)[C@@H]1[C@H]2C[C@H]3c4[nH]c5ccccc5c4CCN3C[C@@H]2CC[C@@H]1O`, the “viability (% of control)” value is 67.9% (inactive).
Still for that read-out and setting: in the case of `CC1(C)O[C@@H]2C[C@H]3[C@@H]4CCC5=CC(=O)C=C[C@]5(C)[C@@]4(F)[C@@H](O)C[C@]3(C)[C@]2(C(=O)CO)O1` it was 88.6% (inactive).
As to `C[C@@H](NC(=O)c1ncnc(N)c1Cl)c1ncc(C(=O)Nc2cc(C(F)(F)F)c(Cl)cn2)s1`, the Potency was 2.35 µM (active).
Consider `CNC(=O)c1nn(C)c2c1C(C)(C)Cc1cnc(Nc3ccc(N4CCN(C)CC4)cc3)nc1-2`, for which the Potency was 0.263 µM (active).
As for `C[C@H](NC(=O)Cc1cc(F)cc(F)c1)C(=O)N[C@H](C(=O)OC(C)(C)C)c1ccccc1`, the “viability (% of control)” value was 99.8% (inactive).
On to `Cc1n[nH]c(C)c1Cc1sc2c(c1C(=O)N1C[C@H](O)CO1)c(=O)n(C)c(=O)n2CC(C)C`, for which the “viability (% of control)” value is 104% (inactive).
Take `CCc1nc(C(N)=O)c(Nc2ccc(N3CCC(N4CCN(C)CC4)CC3)c(OC)c2)nc1NC1CCOCC1`: the Potency was 1.48 µM (active).
Still for that read-out and setting: in the case of `Cc1[nH]c(/C=C2\C(=O)Nc3ccc(F)cc32)c(C)c1C(=O)NCCN1CCCC1` it was 3.62 µM (active); in that of `N=c1ccn2c(n1)O[C@H]1[C@@H](O)[C@@H](CO)O[C@H]12`, 0.235 µM (active).
`CCOC(=O)O[C@]1(C(=O)OCCl)CC[C@H]2[C@@H]3CCC4=CC(=O)C=C[C@]4(C)[C@H]3[C@@H](O)C[C@@]21C`: the “viability (% of control)” value was 82.2% (inactive).
`COc1cc(N2CCC(N3CCN(C)CC3)CC2)ccc1Nc1ncc(Cl)c(Nc2ccccc2P(C)(C)=O)n1`: the Potency is 0.934 µM (active).
For `C[C@](Cc1c[nH]c2ccccc12)(NC(=O)OC1C2CC3CC(C2)CC1C3)C(=O)NC[C@H](NC(=O)CCC(=O)O)c1ccccc1` (stereo not given in full), the “viability (% of control)” value was 117% (inactive).
For the compound `COc1cc(OC2CCN(C)CC2)ccc1Nc1ncc2c(n1)n(C1CCCC1)c(=O)n2C`, the Potency is 13.2 µM (active).
In the case of `Cn1cc(-c2[nH]c3cc(NC(=O)[C@H](N)C4CCCCC4)cc4c3c2C=NNC4=O)cn1`, the Potency is 1.05 µM (active).
Regarding `COc1cccc(OCCCN)c1-c1cc(Nc2cnc(C#N)cn2)n[nH]1`, the Potency was 0.059 µM (active).
For the compound `O=C(/C=C/C=C/c1ccc2c(c1)OCO2)N1CCCCC1`, the “viability (% of control)” value is 101% (inactive).
Consider `CC(=O)c1c(C)c2cnc(Nc3ccc(N4CCNCC4)cn3)nc2n(C2CCCC2)c1=O`, for which the Potency is 16.6 µM (active).
With `O=C1C(Cl)=C(NCCN2CCOCC2)C(=O)c2ncccc21`, the Potency is 5.9 µM (active).
On to `Cc1cc(Nc2ncc(Cl)c(Nc3ccccc3S(=O)(=O)C(C)C)n2)c(OC(C)C)cc1C1CCNCC1`, for which the Potency is 6.61 µM (active).
As for `CN1C(=O)N[C@@H](Cc2c[nH]c3c(Cl)cccc23)C1=O`, the “viability (% of control)” value is 96.5% (inactive).
For the compound `CC(C)CC(=O)N[C@H](C(=O)N[C@H](C(=O)N[C@@H](CC(C)C)[C@@H](O)CC(=O)N[C@@H](C)C(=O)N[C@@H](CC(C)C)[C@@H](O)CC(=O)O)C(C)C)C(C)C` (Isovaleryl-VV[Sta]A[Sta]-OH), the “viability (% of control)” value was 103% (inactive).
For the compound `CC[C@@]1(O)C(=O)OCc2c1cc1n(c2=O)Cc2cc3c(CN(C)C)c(O)ccc3nc2-1`, the Potency was 0.0083 µM (active).
As to `O=C(Nc1cc(C(F)(F)F)cc(C(F)(F)F)c1)c1cc(Cl)ccc1O`, the Potency is 2.35 µM (active).
`CCCCC(CC)COC(=O)C(C#N)=C(c1ccccc1)c1ccccc1` (stereo not given): the “viability (% of control)” value is 103% (inactive).
In the case of `CC[C@]1(O)C[C@H]2CN(CCc3c([nH]c4ccccc34)[C@@](C(=O)OC)(c3cc4c(cc3OC)N(C=O)[C@H]3[C@@](O)(C(=O)OC)[C@H](OC(C)=O)[C@]5(CC)C=CCN6CC[C@]43[C@@H]65)C2)C1`, the Potency was 0.209 µM (active).
Turning to `COc1ccc(C(=O)C2CCN(CC(=O)N(Cc3nc4c(c(=O)[nH]3)COCC4)CC3CC3)CC2)cc1`, the “viability (% of control)” value is 96.1% (inactive).
Consider `CCCS(=O)c1ccc2nc(NC(=O)OC)[nH]c2c1` (stereo not given), for which the Potency was 13.2 µM (active).
As for `COc1cc2ncn(-c3cc(OCc4ccccc4S(C)(=O)=O)c(C#N)s3)c2cc1OC`, the “viability (% of control)” value was 85.5% (inactive).
Regarding `CCc1cc(C(N)=O)ccc1-n1nc(C(C)C)c2c(-n3cnc(-c4cnn(C)c4)c3)ccnc21`, the Potency was 1.32 µM (active).
Take `O=c1ccn([C@@H]2O[C@H](CO)[C@@H](O)[C@H]2O)c(=O)[nH]1`: the “viability (% of control)” value was 83.6% (inactive).
Consider `CCC(C)(C)c1ccc(CC(C)CN2C[C@@H](C)O[C@@H](C)C2)cc1` (stereo not given in full), for which the “viability (% of control)” value was 82.3% (inactive).
`CN(C)C1CCN(C(=O)c2ccc(NC(=O)Nc3nc(N4CCOCC4)nc(N4CCOCC4)n3)cc2)CC1`: the Potency is 0.105 µM (active).
Consider `Cc1ccnc(NS(=O)(=O)c2ccc(NC(=O)Nc3ccc(S(=O)(=O)Nc4nccc(C)n4)cc3)cc2)n1`, for which the “viability (% of control)” value is 113% (inactive).
Turning to `COC(=O)N1CC2(CC2)C[C@H](C(=O)NO)[C@H]1C(=O)N1CCN(c2ccccc2)CC1`, the “viability (% of control)” value was 92.2% (inactive).
As to `COc1cccc(-c2ccc(NC(=O)C3=C(C(=O)O)CCC3)c(F)c2)c1`, the “viability (% of control)” value is 92.8% (inactive).
With `CCCCN(CCCC)CC(O)c1cc(Cl)cc2c1-c1ccc(Cl)cc1/C2=C/c1ccc(Cl)cc1` (stereo not given), the “viability (% of control)” value was 105% (inactive).
Regarding `CCN(CC)CCCC(C)Nc1ccnc2cc(Cl)ccc12` (stereo not given), the Potency is 5.39 µM (active).
Regarding `CCN(c1ccccc1)c1cc(NC)[n+](C)c(C)n1`, the “viability (% of control)” value was 109% (inactive).

The record behind these values is PubChem BioAssay (NCATS).
